Experimental data from PubChem BioAssay AID1224855 (National Center for Advancing Translational Sciences (NCATS), 2016).
Results filed as inconclusive are left out. Where a call stands in place of a potency, no number is given. Active and inactive are the calls of the source. Calls come from the whole dose curve; as a rule, active = well fitted inhibition curve with a large enough effect; inconclusive = small, poorly fitted or top-dose-only effect; inactive = no such curve, though single readings can be large or run the other way.

Assay: Confirmation assay for measurement of the activity of small molecule inhibitors on Zika virus induced Caspase-3 activity in human iPSC derived neural progenitor cells (hNPCs)
Conditions: hNPC ZIKV-induced caspase-3/7, Caspase-Glo luminescence, 6 h; series mostly up to 46.1 µM
Excerpt: National Center for Advancing Translational Sciences [NCATS] Johns Hopkins University School of Medicine Florida State University Assay Overview: Increase in the Caspase-3 activity indicates an activation of apoptosis cell death pathway caused by Zika virus infection in certain types of neuronal cells including human neural progenitor cells (hNPCs), astrocytes, and astrocytoma cell line (SNB-19). This cell-based caspase-3 activity assay measures the increased caspase-3 activity in the human iPSC derived neural progenitor cells (hNPCs) after a 6-hour Zika virus infection with a luminescence readout. A decrease in the luminescence signal in this assay by small molecule treatment indicates an inhibitory effect of that small molecule on the Zika virus induced caspase-3 activity that may correlate with its effect on reduction of Zika virus caused cell death.
Assay Protocol Summary: The medium for hNPCs consists of DMEM/F12, N2 supplement (ThermoFisher, Cat.# 17502048), NEAA (ThermoFisher, Cat. # 11140050), 2 ug/ml heparin, 2 uM cyclopamine, and B27 (ThermoFisher, Cat. # 17504044). A Caspase-Glo 3/7 assay kit (catalog number G8092; Promega, Madison, WI) was used to detect caspase-3 activity induced by Zika virus infection in human cells. The reagent mixture was reconstituted as described in the protocol from the manufacturer. Polystyrene tissue culture treated and PDL coated white plates were obtained from Greiner Bio-One (Monroe, NC). Cells were seeded in 384- or 1536-well assay plates and cultured at 37 C with 5% CO2 for 16 to 20 hours. The typical cell seeding density in the 1536-well plate assay is 350 cells/well in 3 ul medium for hNPCs in tissue culture treated plates. Compounds were added to cells and incubated for one hour before addition of ZIKV solution to cells (2 FFU/cell). After incubation at 37 C with 5% CO2 for 6 hours, the reagent mixture of Caspase-Glo 3/7 assay kit was added to each well, followed by incubation at room temperature for 30 minutes. The luminescence intensity of the assay plates was measured using a ViewLux plate reader (PerkinElmer). Data were normalized by using the cell-containing wells without ZIKV as a negative control (0% induction of caspase 3/7 activity) and wells containing ZIKV infected cells (Caspase-3 activity induced) as a positive control (100% induction of caspase 3 activity). The percentage inhibitions of the increased Caspase-3 activity by small molecule inhibitors were then calculated.

Row | SMILES | Potency
1 | CC(C)N[C@@H]1CCn2c(=O)[nH]c3cccc(c32)[C@@H]1O | inactive
2 | O=S(=O)(CC1CS1)c1ccc(Oc2ccccc2)cc1 (centres undefined) | inactive
3 | O=c1c2ccccc2[se]n1-c1ccccc1 | 7.74 µM (active)
4 | O=C1CCC[C@@H]2[C@H]3CCCN4CCC[C@@H](CN12)[C@@H]34 | inactive
5 | O=C(Nc1ccc(Br)cc1)c1cc(Br)cc(Br)c1O | 13.8 µM (active)
6 | CC(C)[C@H]1C(=O)N[C@H](CO)Cc2c[nH]c3cccc(c23)N1C | inactive
7 | Oc1ccc([C@H]2CNCc3c2ccc(O)c3O)cc1O | inactive
8 | O=C1C=CC[C@@H]2[C@H]3CCCN4CCC[C@@H](CN12)[C@@H]34 | inactive
9 | CC(C)[N+](C)(CCC(C(N)=O)(c1ccccc1)c1ccccc1)C(C)C | inactive
10 | COP(=S)(OC)SCN1C(=O)c2ccccc2C1=O | inactive
11 | CC(O)CN1CCN(CC(=O)[O-])CCN(CC(=O)[O-])CCN(CC(=O)[O-])CC1.[Gd+3] (centres undefined) | inactive
12 | COc1cccc2c1C(=O)c1c(O)c3c(c(O)c1C2=O)C[C@@](O)(C(=O)CO)CC3OC1CC(N2CCOC(OC)C2)C(O)C(C)O1 (some centres undefined) | inactive
13 | COC1(CS(=O)c2ccccc2)CCN(CCc2c[nH]c3ccc(F)cc23)CC1 (centres undefined) | inactive
14 | CC[n+]1c(-c2ccccc2)c2cc(N)ccc2c2ccc(N)cc21 | inactive
